CHT allo act: human CHT allosteric activation. CHT-expressing cells, membrane potential dye, choline EC20; hits give high values; LV-AA mutant CHT in HEK293 cells. Q9GZV3. B-score at 10 µM. 310,000 compounds, 0.49% hits. AID 488977;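 active means initial fluorescence not abnormally high and integrated response B-score, plate-corrected, over 3 SD above library mean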
CHT inh: inhibits the human high affinity choline transporter; B-score at 10 µM; 310,000 compounds, 0.86% hits; CHT-expressing cells, membrane potential dye, choline response; hits give low values; Q9GZV3;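 active means B-score over 3 SD under the library average, and starting fluorescence ratio not unusually high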;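 further: choline stimulus applied at its EC90 after an EC20 pre-addition; B-score computed on integrated fluorescence ratio after choline addition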
ANO1 activ: mouse TMEM16A channel activation, primary screen | AID 623877 | 340,000 compounds, 0.3% hits | HEK293 TMEM16A/YFP-H148Q/I152L, iodide quench fluorescence; hits give low values | B-score at 10 µM;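 active means fluorescence-ratio B-score plate-corrected deviation score at least 3 library SD below zero, with starting fluorescence score within 5 deviations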;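 further: channel opened by trigger with iodide after compound preincubation; score built on the fluorescence ratio of max minus min over baseline; more negative score means more quench and so TMEM16A activation or potentiation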
GPR7 antag: human neuropeptides B/W receptor 1 antagonism. 290,000 compounds, 1.1% hits. inhibition, % at 4.4 µM. AID 1861. P48145. GPR7-expressing cells, fluorescence antagonist assay; in the data active means inhibition above about 16%, passing the limit was not always enough;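 further: cells stimulated with the agonist NPW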
Target sequence (P48145 whole entry, looked up): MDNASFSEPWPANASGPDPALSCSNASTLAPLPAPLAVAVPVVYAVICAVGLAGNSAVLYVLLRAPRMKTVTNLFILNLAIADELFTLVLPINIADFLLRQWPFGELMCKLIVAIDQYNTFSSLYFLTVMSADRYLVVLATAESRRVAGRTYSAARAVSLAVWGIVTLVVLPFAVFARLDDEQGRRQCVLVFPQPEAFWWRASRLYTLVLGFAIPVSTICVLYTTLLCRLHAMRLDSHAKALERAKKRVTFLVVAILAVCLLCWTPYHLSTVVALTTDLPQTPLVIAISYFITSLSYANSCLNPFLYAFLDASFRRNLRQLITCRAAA
ANO1 block: mouse TMEM16A channel inhibition, primary screen; Q8BHY3; HEK293 TMEM16A/YFP iodide influx fluorescence, ionomycin; normalized B-score (activity score, 25-100; higher = stronger inhibition) at 10 µM; 310,000 compounds, 1.2% hits; AID 588511;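 active means ratio plate-corrected score three or more library SD toward inhibition, starting fluorescence score within five deviations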;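 further: score derived from kinetic fluorescence span divided by baseline fluorescence per well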
Kir21 inh: blocks the mouse Kir2.1 inward-rectifier potassium channel. AID 1672. HEK293-Kir2.1, FluxOR thallium flux fluorescence; hits give low values. B-score at 10 µM. 310,000 compounds, 0.85% hits;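 active means fluorescence ratio B-score at or below minus 3 SD of library scores, with starting-brightness B-score within 2 SD, cut at about -4.2 in these data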;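 further: channel flux triggered by added potassium and thallium sulfate stimulus; B-score of peak minus minimum fluorescence over baseline after thallium stimulus; more negative B-score means stronger Kir2.1 block with less thallium influx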
CHT inh conf: human CHT inhibition, confirmatory screen; shares compounds with CHT inh; CHT activity remaining % of control (hits give low values), % at 10 µM; AID 493221; 2,400 compounds, 70% hits; CHT-expressing cells, choline membrane potential dye; LV-to-AA substituted CHT, HEK293 cells;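 active means choline transporter activity left, mean of duplicates at 10 µM, below buffer-only control mean minus 3 SD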;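 further: depolarization triggered by choline at its EC90 following an EC20 pre-addition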
HEK293 CHT ctr: CHT inhibitor counter-screen hit in parental HEK293 cells; shares compounds with CHT inh; 2,400 compounds, 4% hits; membrane potential dye, choline response; active = decrease or increase beyond buffer ±3SD; membrane potential ratio readout (active if shifted either direction beyond buffer ±3SD; no single direction) at 10 µM;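 further: parental cells lack the transporter so any hit is non-specific; ratio is peak minus trough fluorescence over baseline after EC90 choline challenge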
Hits are given with their value; – = inactive; · = no result given. Sampled rows, rich in hits. Any-hit rate of the full collection: about 3.7%.

SMILES	CHT allo act	CHT inh	ANO1 activ	GPR7 antag	ANO1 block	Kir21 inh	CHT inh conf	HEK293 CHT ctr
COc1cccc(C=O)c1OCCN1C(=O)c2ccccc2C1=O	–	–	–	–	–	–	·	·
O=C(NC1CCCC1)C(c1cccnc1)N(CCc1ccccc1)C(=O)c1ccco1 (stereo unspecified)	–	-5.98	–	–	–	–	54.9%	–
COc1cc(/C=C(/C#N)C(=O)Nc2ccccc2)ccc1OCc1ccc(C(=O)O)cc1	–	–	–	–	–	–	·	·
CCCOc1ccc(C(CC(=O)O)NC(=O)c2cccs2)cc1 (stereo unspecified)	–	–	–	–	–	–	·	·
O=C(Nc1ccc(Cc2ccncc2)cc1)c1cc(F)c(F)cc1Cl	–	-8.5	–	–	–	–	–	–
CCCCCc1nnc(NC(=O)c2ccc(N3CCCC3=O)cc2)s1	–	–	–	·	–	–	·	·
CC1=NN(c2ccccc2)C(=O)/C1=C/c1ccc(-c2ccc(C)c(C(=O)O)c2)o1	–	-6.2	–	·	–	–	42%	–
COc1ccc(NC(=O)CN2CCN(C(=S)NC3CCCC3)CC2)cc1	–	-6.29	–	–	–	–	–	–
COc1ccc(-c2nnc(CSc3nc4ccccc4c(=O)n3CC3CCCO3)o2)cc1OC (stereo unspecified)	–	-7.4	–	–	–	–	49%	–
Cc1ccc[n+](CC(=O)c2ccc(Cl)cc2)c1	–	-11	–	–	–	–	5.6%	–
COC(=O)CSc1nc(-c2ccccc2)nc2ccccc12	–	–	–	–	–	–	·	·
O=C(NCc1cccnc1)c1ccc(COc2ccc(Cl)cc2Cl)o1	–	–	–	–	–	–	·	·
CC(NC(=O)c1ccc(Br)cc1)c1ccc2c(c1)CCCC2 (stereo unspecified)	–	-9.7	–	–	–	–	–	–
O=[N+]([O-])C1C(c2ccccc2)=NOC1c1ccccc1O (stereo unspecified)	–	–	–	–	–	–	·	·
O=S(=O)(Nc1nc2ccccc2s1)c1ccc(Cl)nc1	–	–	–	–	–	–	67%	–
O=S(=O)(Nc1ccccc1Cl)c1ccc(-c2ccccn2)s1	–	–	–	·	–	–	·	·
COc1ccc(C(=O)NC2CCCCC2)cc1OC1CCN(C(C)C)CC1	–	-7.7	–	–	–	–	9.8%	–
Fc1ccccc1Nc1ncnc2c1nnn2Cc1ccccc1	–	–	–	–	–	–	·	·
O=C(CSc1nnc(Cc2ccccc2)n1Cc1ccccc1)NCc1ccco1	–	–	–	–	–	–	·	·
S=C(Nc1ccccc1)N1CCC(Cc2ccccc2)CC1	–	–	–	–	–	–	·	·
COc1ccc(OC)c(S(=O)(=O)N2CCC(C(=O)NCc3ccccn3)CC2)c1	–	–	–	–	–	–	·	·
Cc1ccc[n+](CC(=O)c2ccc(-c3ccccc3)cc2)c1	–	-11	–	–	–	–	–	–
CCOC(=O)c1c(NC(=O)CSc2nnc(C)s2)sc2c1CCCCC2	–	–	–	–	–	–	·	·
C=CCc1cc(Cl)ccc1OCCN(C)C	–	–	–	–	–	–	·	·
CCCCNC(=S)Nc1ccc([N+](=O)[O-])cc1	–	-9.25	–	23.1	100	–	34.7%	–
SMILES	CHT allo act	CHT inh	ANO1 activ	GPR7 antag	ANO1 block	Kir21 inh	CHT inh conf	HEK293 CHT ctr
CC(NS(=O)(=O)OCC(Cl)(Cl)Cl)c1ccc(Br)cc1 (stereo unspecified)	–	-5.18	–	–	–	-7.11	67.3%	–
COC(=O)C1CN(C(=O)C(C)Oc2ccccc2Cl)c2ccccc2O1 (stereo unspecified)	–	-5.22	–	–	–	–	71.1%	–
COc1ccc(S(=O)(=O)Nc2cccc3c2O[C@H](CN(C)S(=O)(=O)c2ccccc2)[C@@H](C)CN([C@H](C)CO)C3=O)cc1	·	·	–	·	·	·	·	·
O=C(Nc1ccc([N+](=O)[O-])cc1Br)c1cc2ccccc2nc1Cl	–	–	–	–	–	–	·	·
COc1ccccc1-n1c(C)cc(/C=C2/C(=N)N3C(=NC2=O)SN=C3S(C)(=O)=O)c1C	–	–	–	–	–	–	·	·
COc1ccc(N2CCN(S(=O)(=O)c3cn(C)c(=O)n(C)c3=O)CC2)cc1	–	-5.3	–	–	–	–	–	–
O=C(Nc1ccccc1Cl)Nc1ccccc1Cl	–	–	–	–	–	–	·	·
Cc1cc(=O)[nH]c(N/N=C/c2ccc(OC(=O)c3cccnc3)cc2)n1	–	–	–	–	–	–	·	·
CC(=O)Nc1ccc2nc(CN3CCC(CO)(CCc4ccccc4)CC3)ccc2c1	–	–	–	–	–	–	·	·
CCCCN=C1CC(C)(C)CC(=O)/C1=C(/O)CCC	–	–	–	–	–	–	·	·
COc1ccc(Cn2c(=O)c3[nH]cnc3n(-c3ccccc3C)c2=O)cc1	–	-5.5	–	–	–	–	56%	–
COc1ccc(C(=O)NCCC2=CCCCC2)cc1OC1CCN(C(C)C)CC1	–	-11	–	–	–	–	5.1%	–
CC(C)OCC1CO1 (stereo unspecified)	·	·	–	·	·	·	·	·
CCOc1cc(/C=C2/C(=N)N3C(=NC2=O)SN=C3S(C)(=O)=O)ccc1OC(=O)c1ccco1	–	–	–	–	–	–	·	·
O=C(Nc1ccccc1Cl)c1ccc(S(=O)(=O)NCC2CCCO2)cc1 (stereo unspecified)	–	-6.4	–	–	–	–	31%	–
Cc1ccc(CSc2nnc(SCC(=O)N/N=C/c3ccc(C(=O)O)cc3)s2)cc1	–	-5	–	–	–	–	–	–
CC(C)CCNC(=S)Nc1ccc([N+](=O)[O-])cc1	–	-8.68	–	21.9	100	-11.1	22.7%	–
CN(Cc1nc(-c2ccncc2)no1)S(=O)(=O)c1ccc(Br)cc1	–	-7.97	–	–	–	–	–	–
O=C(NC1CCCCC1)N(Cc1ccccc1)Cc1ccco1	–	-5.6	–	–	–	–	70%	–
O=S(=O)(c1ccc(N2CCN(S(=O)(=O)c3ccccc3)CC2)nc1)N1CCCC1	–	–	–	–	–	–	·	·
CCc1nn(C(C)C(=O)NC(C)CCc2ccco2)c(=O)c2cc3occc3n12 (stereo unspecified)	–	-5.9	–	–	–	–	49%	-14
COCC(=O)Nc1nnc(-c2ccc(C(C)(C)C)cc2)s1	–	–	–	–	–	–	·	·
c1ccc(-c2csc(NC3=NCCCCC3)n2)cc1	–	-7.1	–	–	–	–	–	–
CCN(CC)c1ccc(CNCc2cccs2)cc1	–	–	–	–	–	–	·	·

Source: PubChem BioAssay (several laboratories)
